In all, about 5,500 compounds went through this assay and about 2,000 (36%) were called active. Not shown: some 18% with an inconclusive outcome. No stated cut-off is given here; in the data, active means normalized growth mostly below about 0.91 (no sharp cut-off); inconclusive means no clear call, values can overlap the other calls; inactive means mostly above about 0.92. The list shows a part of the results.
Assay: chemical genetic growth profiling, strain panel (AID 1159580);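 further: tested at 20 µM; growth read once vehicle control cultures reached saturation at 30 °C; 1 = growth at the plate median or of vehicle wells; lower values mean less growth of the strain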
Conditions: S. cerevisiae deletion strains, growth OD
[1] = locus YAL013W, strain DEP1, active compounds read low
[2] = locus YHR030C, strain SLT2, active compounds read low
[3] = locus YJR075W, strain HOC1, active compounds read low
[4] = locus YNL153C, strain GIM3, active compounds read low
[5] = locus YNL322C, strain KRE1, active compounds read low
[6] = locus YPL055C, strain LGE1, active compounds read low

Measured: normalized growth

O=C1CC(=O)CC(c2ccc(Cl)c(Cl)c2)C1
inactive: [1] 0.982 | locus YBR229C, strain ROT2, active compounds read low 0.998 | locus YDL101C, strain DUN1, active compounds read low 1.02 | locus YDR150W, strain NUM1, active compounds read low 1.04 | locus YEL061C, strain CIN8, active compounds read low 0.978 | locus YGR078C, strain PAC10, active compounds read low 0.997 | [2] 1.04 | locus YHR087W, strain rtc3, active compounds read low 0.98 | locus YJR043C, strain POL32, active compounds read low 1.01 | [3] 1.01 | locus YKL190W, strain CNB1, active compounds read low 0.998 | locus YLR039C, strain RIC1, active compounds read low 0.959 | locus YLR058C, strain SHM2 (second series), active compounds read low 0.985 | locus YLR085C, strain ARP6, active compounds read low 0.983 | locus YLR262C, strain YPT6, active compounds read low 0.949 | locus YML094W, strain GIM5, active compounds read low 0.99 | locus YMR219W, strain ESC1, active compounds read low 0.991 | locus YMR263W, strain SAP30, active compounds read low 1.01 | locus YMR307W, strain GAS1, active compounds read low 1.02 | [4] 0.997 | locus YNL298W, strain CLA4 (second series), active compounds read low 1 | [5] 0.976 | locus YNR030W, strain Alg12, active compounds read low 1 | [6] 1.15 | locus YPL241C, strain CIN2, active compounds read low 1.01 | locus YPR135W, strain CTF4, active compounds read low 1.22

CN[C@H]1CC[C@@H](c2ccc(Cl)c(Cl)c2)c2ccccc21
inactive: locus YAL030W, strain snc1, active compounds read low 0.985 | locus YBR171W, strain sec66, active compounds read low 1.01 | locus YCL011C, strain gbp2, active compounds read low 0.919 | locus YCL061C, strain MRC1, active compounds read low 0.956 | locus YCL069W, strain vba3, active compounds read low 0.968 | locus YCR088W, strain abp1, active compounds read low 0.964 | locus YDL005C, strain med2, active compounds read low 1.07 | locus YDL040C, strain nat1, active compounds read low 1.02 | locus YDR001C, strain nth1, active compounds read low 1.02 | locus YDR159W, strain sac3, active compounds read low 1.05 | locus YDR297W, strain sur2, active compounds read low 0.976 | locus YDR334W, strain swr1, active compounds read low 1.04 | locus YDR392W, strain spt3, active compounds read low 0.939 | locus YEL037C, strain rad23, active compounds read low 0.953 | locus YEL061C, strain CIN8 (second series), active compounds read low 1 | locus YER016W, strain bim1, active compounds read low 0.986 | locus YER111C, strain swi4, active compounds read low 1.01 | locus YER155C, strain BEM2 (second series), active compounds read low 1.01 | locus YGL167C, strain pmr1, active compounds read low 1.04 | locus YGL227W, strain vid30, active compounds read low 1.02 | locus YGL240W, strain doc1, active compounds read low 1.06 | [2] 0.859 | locus YHR079C, strain IRE1, active compounds read low 0.959 | locus YJL092W, strain hpr5, active compounds read low 0.945 | locus YJL095W, strain BCK1, active compounds read low 0.935 | locus YJL115W, strain asf1, active compounds read low 1.03 | locus YJL154C, strain vps35, active compounds read low 1.02 | locus YJR066W, strain TOR1, active compounds read low 0.929 | locus YKL160W, strain elf1, active compounds read low 0.931 | locus YKR026C, strain gcn3, active compounds read low 0.999 | locus YKR091W, strain srl3, active compounds read low 1.02 | locus YLL001W, strain dnm1, active compounds read low 0.929 | locus YLL026W, active compounds read low 0.942 | locus YLL041C, strain sdh2, active compounds read low 1.01 | locus YLR113W, strain HOG1, active compounds read low 0.936 | locus YLR258W, strain gsy2, active compounds read low 0.932 | locus YLR262C, strain YPT6 (second series), active compounds read low 1.02 | locus YLR384C, strain iki3, active compounds read low 1.02 | locus YML120C, strain ndi1, active compounds read low 0.983 | locus YMR125W, strain sto1, active compounds read low 0.943 | locus YMR129W, active compounds read low 1.03 | locus YNL183C, strain NPR1, active compounds read low 0.954 | locus YNL248C, strain rpa49, active compounds read low 0.935 | locus YNL322C, strain KRE1 (second series), active compounds read low 1.08 | locus YNR049C, strain mso1, active compounds read low 0.996 | locus YOR001W, strain rrp6, active compounds read low 0.928 | locus YOR080W, strain dia2, active compounds read low 0.982 | locus YOR231W, strain MKK1, active compounds read low 0.988 | locus YOR265W, strain rbl2, active compounds read low 0.953 | locus YPL078C, strain atp4, active compounds read low 0.922 | locus YPL106C, strain sse1, active compounds read low 1.03 | locus YPL240C, strain hsp82, active compounds read low 1.01 | locus YPL256C, strain CLN2, active compounds read low 0.969
active: locus YAL021C, strain ccr4, active compounds read low 0.529 | locus YAL026C, strain drs2, active compounds read low 0.0645 | locus YBL061C, strain skt5, active compounds read low 0.864 | locus YBR009C, strain hhf1, active compounds read low 0.82 | locus YBR023C, strain chs3, active compounds read low 0.858 | locus YBR231C, strain swc5, active compounds read low 0.89 | locus YBR279W, strain paf1, active compounds read low 0.905 | locus YCL016C, strain dcc1, active compounds read low 0.866 | locus YDR069C, strain doa4, active compounds read low 0.639 | locus YDR137W, strain rgp1, active compounds read low 1.29 [resistant] | locus YDR195W, strain ref2 1.47 [resistant] | locus YDR335W, strain msn5, active compounds read low 0.849 | locus YEL003W, strain gim4, active compounds read low 0.898 | locus YER015W, strain faa2, active compounds read low 0.634 | locus YFR010W, strain ubp6, active compounds read low 0.605 | locus YGL173C, strain kem1, active compounds read low 0.799 | locus YGL253W, strain hxk2, active compounds read low 0.859 | locus YHR013C, strain ard1, active compounds read low 0.677 | locus YHR027C, strain rpn1, active compounds read low 0.817 | locus YHR142W, strain chs7, active compounds read low 0.77 | locus YJL095W, strain BCK1 (second series), active compounds read low 0.0692 | locus YJL129C, strain trk1, active compounds read low 0.794 | locus YJL164C, strain tpk1, active compounds read low 0.855 | locus YJL166W, strain qcr8, active compounds read low 0.862 | locus YLR027C, strain aat2, active compounds read low 0.921 | locus YLR221C, strain rsa3, active compounds read low 0.9 | locus YLR320W, strain mms22, active compounds read low 0.805 | locus YLR342W, strain FKS1, active compounds read low 0.647 | locus YLR357W, strain rsc2, active compounds read low 1.17 [resistant] | locus YLR370C, strain arc18, active compounds read low 0.703 | locus YMR058W, strain fet3, active compounds read low 0.661 | locus YMR205C, strain PFK2, active compounds read low 0.866 | locus YMR231W, strain pep5, active compounds read low 0.0786 | locus YNL071W, strain lat1, active compounds read low 0.847 | locus YNL209W, strain ssb2, active compounds read low 0.846 | locus YOR070C, strain gyp1, active compounds read low 0.817 | locus YOR083W, strain WHI5, active compounds read low 0.824 | locus YOR106W, strain vam3, active compounds read low 0.622 | locus YOR270C, strain vph1, active compounds read low 0.348 | locus YOR290C, strain snf2, active compounds read low 0.852 | locus YPL051W, strain arl3, active compounds read low 0.776

CN[C@@H]1C[C@@H](c2ccc(Cl)c(Cl)c2)c2ccccc21
inactive: [1] 0.923 | locus YAL040C, strain CLN3, active compounds read low 1.02 | locus YCL061C, strain MRC1 (second series), active compounds read low 0.942 | locus YER002W, strain NOP16, active compounds read low 1.06 | [3] 0.958 | locus YNL175C, strain NOP13, active compounds read low 1 | locus YNL197C, strain WHI3, active compounds read low 1.01 | locus YNL224C, strain SQS1, active compounds read low 1.07 | [6] 0.927
active: locus YDR363W, strain ESC2, active compounds read low 0.865 | [4] 0.663 | [5] 0.738 | locus YOR083W, strain WHI5 (second series), active compounds read low 0.826
